Several values for one entry are separate records, joined by “and”; a condition that tells them apart may be missing. Identical values can stand only once. The panel holds about 83,000 compounds, 20% with a hit somewhere; the sample as a whole holds those more often.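 Step 1: grow cells in 96-well plates. Step 2: add test compound at a single concentration. Step 3: incubate 48 h. Step 4: record percent growth.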 Activity calls are given as the source filed them.

The test system of this experiment is SK-MEL-5 melanoma. Put plainly: NCI-60 one-dose screen, 48 h (100 = growth as untreated, 0 = no growth, -100 = all killed). The settings on record: 10 µM. On the procedure:
Growth inhibition of the SK-MEL-5 human tumor cell line is measured as a screen for anti-cancer activity. Cells are grown in 96 well plates and exposed to the test compound for 48 hours. Compounds are tested at a single concentration, which is 10^-5 M for most compounds. The reported endpoint is percent growth (GI% or GIPRCNT), where numbers from 0 - 100% represent growth inhibition, and numbers from -100% - 0 represent cell death. For example, a value of 40 represents 60% growth inhibition. A value of 0 means no net growth occurred over the course of the experiment. A value of -40 indicates 40% of cells at the beginning of the experiment died by the end of the experiment. A value of -100 means all cells are dead at the end of the experiment.
NCI-60 Human Tumor Cell Lines Screen was performed using the standard one-dose NCI protocol, which is described in more detail at https://dtp.cancer.gov/discovery_development/nci-60/default.htm.
Compounds with GIPRCNT values below 10 were considered active. Activity score was based on GIPRCNT using the following formula: […]
Score is 0 for GIPRCNT values of 100 or above, 50 for GIPRCNT values of 0, and 100 for GIPRCNT values of -100.
Turning to `C/C=C/CC(C)C(O)[C@H](NC(=O)[C@@H]1CCCN1C(=O)C(C)(C)NC(=O)CCCCCCCCC)C(=O)N[C@@](C)(CC)C(=O)N[C@@H](CCC(N)=O)C(=O)N[C@H](CCC(N)=O)C(=O)NC(C)(C)C(=O)NC(C)(C)C(=O)N[C@@H](CCC(N)=O)C(=O)N[C@H](CC(C)C)C(=O)N[C@H](CO)CC(C)C` (some centres undefined), the growth was -54.6% (active) and 12.6% (inactive).
To `COc1cc2c(O[C@@H]3OC[C@H](O)[C@H](O)[C@H]3O)c3c(c(-c4ccc5c(c4)OCO5)c2cc1OC)C(=O)OC3` belongs -93.4% (active).
For `CC1=C(CN(O)C(N)=O)C2=C(C)C3(CC3)[C@@](C)(O)C(=O)C2=C1`, the growth is -61.6% (active).
For `COC(=O)[C@H]1[C@@H](O)[C@@]2(O)c3c(OC)cc(OC)cc3O[C@@]2(c2ccc(OC)cc2)[C@@H]1c1ccccc1`, the growth was -55.8% (active).
For the compound `C/C=C\C(=O)O[C@@H]1CC2O[C@@H]3C=C(C)C(=O)C[C@]3(C)[C@]1(C)[C@]21CO1`, the growth is -57% (active).
Turning to `N#Cc1nc(-c2ccccc2)oc1N1CCC(S(=O)(=O)F)CC1`, the growth is 96.3% (inactive).
Take `C/C=C/CC(C)C(O)[C@H](NC(=O)[C@@H]1CCCN1C(=O)C(C)(C)NC(=O)CCCCCCC)C(=O)N[C@@](C)(CC)C(=O)N[C@@H](CCC(N)=O)C(=O)N[C@H](CCC(N)=O)C(=O)NC(C)(C)C(=O)NC(C)(C)C(=O)N[C@@H](CCC(N)=O)C(=O)N[C@H](CC(C)C)C(=O)N[C@H](CO)CC(C)C` (some centres undefined): the growth was 100% (inactive) and -65.7% (active).
Regarding `COc1cc(OC)c(S(=O)(=O)N(CCCl)CCCl)cc1C(=O)/C=C/c1ccc(Cl)cc1`, the growth was 87.1% (inactive).
On to `COC1[C@@H]2C[C@H]3C(C)(C)O[C@@](C/C=C(/C)C(=O)O)(C2=O)[C@]32Oc3c(CC=C(C)C)c4c(c(O)c3C(=O)[C@H]12)C=CC(C)(C)O4` (some centres undefined), for which the growth is -98.4% (active).
On to `C/C=C/CC(C)C(O)[C@H](NC(=O)[C@@H]1CCCN1C(=O)C(C)(C)NC(=O)CCCCCCCCC)C(=O)N[C@@](C)(CC)C(=O)N[C@@H](CCC(N)=O)C(=O)N[C@H](CCC(N)=O)C(=O)NC(C)(C)C(=O)N[C@@](C)(CC)C(=O)N[C@@H](CCC(N)=O)C(=O)N[C@H](CC(C)C)C(=O)N[C@H](CO)CC(C)C` (some centres undefined), for which the growth was 99.9% (inactive) and -90.2% (active).
For `CC1=C(CN(O)C(N)=O)C2=C(C)C3(CC3)[C@](C)(O)C(=O)C2=C1`, the growth is 85.8% (inactive).
With `N#Cc1c(-n2c(Br)c(Br)c3cc(Br)ccc32)[nH]c2c(Br)cc(Br)cc12`, the growth is -76.8% (active).
To `CC(C)=CCc1c2c(c(O)c3c1O[C@]14C(=C[C@@H]5C[C@H]1C(C)(C)O[C@@]4(C/C=C(/C)C(=O)O)C5=O)C3=O)C=CC(C)(C)O2` belongs -98.9% (active).
On to `CC1=C2C(=C[C@@](C)(C=O)[C@@H]2O)C(=O)[C@](C)(O)C12CC2`, for which the growth was -79.5% (active).
For the compound `CC(=O)O[C@@H]1C[C@H]2O[C@@H]3C=C(C)CC[C@]3(C)[C@]1(C)[C@]21CO1`, the growth was -50.9% (active).
Turning to `O=C(CCCc1ccc(N(CCCl)CCCl)cc1)OCc1ccccc1`, the growth is 93.7% (inactive).
The figure for `CCCCCCCCCC(=O)N[C@@](C)(CC)C(=O)N1CCC[C@H]1C(=O)N[C@@H](CC(C)C)C(=O)N[C@@](C)(CC)C(=O)N[C@@H](CCC(N)=O)C(=O)N[C@H](CCC(N)=O)C(=O)NC(C)(C)C(=O)NC(C)(C)C(=O)N[C@@H](CCC(N)=O)C(=O)N[C@H](CC(C)C)C(=O)N[C@H](CO)CC(C)C` is -94.2% (active) and -97.9% (active).
To `COc1cccc2c1cc([N+](=O)[O-])c1c(C(=O)O)cc3c(c12)OCO3` belongs 102% (inactive); to `C[C@@H]1C[C@H]2C(=O)O[C@@H](C)C(NC(=O)[C@H](Cc3cc(F)cc(F)c3)NC(=O)Nc3ccc(OS(=O)(=O)F)cc3)C(=O)N3CCC[C@H]3C(=O)N3CCO[C@H](C)[C@H]3C(=O)N[C@@H](CO)C(=O)N2C1` (some centres undefined), -6.32% (active); to `C=C1[C@@H](C)C2[C@H](Cc3ccccc3)NC(=O)[C@]23[C@H](OC(C)=O)/C=C/[C@@](C)(O)C(=O)[C@@H](C)C/C=C/[C@H]3[C@@H]1O` (some centres undefined), 33.5% (inactive).
For `CC(=O)O[C@@H]1[C@@H]2O[C@H]2[C@@](C)(O)C(=O)[C@@H](C)C/C=C/[C@H]2[C@@H]3O[C@]3(C)[C@@H](C)C3[C@H](Cc4ccccc4)NC(=O)[C@@]312` (some centres undefined), the growth is 71% (inactive).
As to `COc1cc2c(cc1OC)[C@@H]1N(CC2)C(=O)c2ccccc2[C@@]1(C)C(=O)O`, the growth was 101% (inactive).
On to `CC1=C2C(=C[C@@](C)(COC(=O)c3ccc(S(=O)(=O)F)cc3)[C@@H]2O)C(=O)[C@](C)(O)C12CC2`, for which the growth is -82.5% (active).
The figure for `CC1=C2C(=C[C@@](C)(COC(=O)c3ccc(S(=O)(=O)F)cc3)[C@@H]2OC(=O)c2ccc(S(=O)(=O)F)cc2)C(=O)[C@](C)(O)C12CC2` is -96.9% (active); for `COc1cc(C)c(-c2ccc(OC)c(=O)cc2C)c(OC)c1OC` it is 21.7% (inactive) and 99.7% (inactive).
As to `NC1CCc2cc(O)c(O)cc2C1` (centres undefined), the growth is 87.4% (inactive).
In the case of `CC1=C[C@H]2O[C@@H]3C[C@@H](O)[C@](C)([C@@]2(C)CC1)[C@@]31CO1`, the growth was 12.1% (inactive).
With `C/C=C/CC(C)C(O)[C@H](NC(=O)[C@@H]1CCCN1C(=O)C(C)(C)NC(=O)CCCCCCCCC)C(=O)NC(C)(C)C(=O)N[C@@H](CCC(N)=O)C(=O)N[C@H](CCC(N)=O)C(=O)NC(C)(C)C(=O)NC(C)(C)C(=O)N[C@@H](CCC(N)=O)C(=O)N[C@H](CC(C)C)C(=O)N[C@H](CO)CC(C)C` (some centres undefined), the growth is -93.3% (active) and -92.8% (active).
Take `CC1=C(CCC=NNC(N)=O)C2=C(C)C3(CC3)[C@@](C)(O)C(=O)C2=C1`: the growth is -80.6% (active).
Take `CCC(C)[C@H]1C(=O)O[C@H](C(C)C)C(=O)N(C)[C@@H](C(C)C)C(=O)O[C@H](C(C)C)C(=O)N(C)[C@@H](C(C)C)C(=O)O[C@H](C(C)C)C(=O)N1C` (some centres undefined): the growth is -33.5% (active).
To `CC1=C[C@H]2O[C@@H]3C[C@H]4OC(=O)/C=C\C=C\[C@H]([C@@H](C)O)OCC/C(C)=C/C(=O)OC[C@@]2(CC1)[C@]4(C)[C@]31CO1` belongs -89.2% (active); to `CC1=C[C@H]2O[C@@H]3C[C@H]4OC(=O)/C=C\C=C\[C@H]([C@@H](C)O)OCC[C@@H](C)[C@H](O)C(=O)OC[C@@]2(CC1)[C@]4(C)[C@]31CO1`, -90.2% (active); to `CC(C)(O)/C=C/C(=O)[C@](C)(O)[C@H]1[C@H](O)C[C@@]2(C)[C@H]3CC=C4[C@@H](C[C@H](O)C(=O)C4(C)C)[C@]3(C)C(=O)C[C@]12C`, 1.6% (active).
Turning to `C[C@@H]1CCC/C=C/[C@H]2C[C@@H](O)C[C@@H]2[C@@H](O)/C=C/C(=O)O1`, the growth was -92.8% (active).
As to `CN(CCF)/N=N/c1nc[nH]c1C(N)=O`, the growth is 74.6% (inactive).
Take `Cc1ccc(CNc2nc3ccc(OC/C(=C/F)CN)cc3o2)cn1`: the growth is 98% (inactive).
To `CN1C(=O)[C@]23SSC1(C)C(=O)N2[C@H]1Nc2ccccc2C1([C@@]12c4ccccc4N[C@@H]1N1C(=O)C4(C)SS[C@]1(C(=O)N4C)[C@H]2O)[C@@H]3O` (some centres undefined) belongs -99% (active); to `CC1=C2C(=C[C@@](C)(COS(C)(=O)=O)[C@@H]2O)C(=O)[C@](C)(O)C12CC2`, -18% (active).
`CC1=C2C(=O)[C@](C)(CO)C=C2C(=O)[C@](C)(O)C12CC2`: the growth is 24.2% (inactive).

The values above are taken from PubChem BioAssay (NCI).
